# High-throughput results from PubChem BioAssay.
# PAFAH1B3 inh – PAFAH1B3 (human) inhibition; Q15102; recombinant PAFAH1B3, FP-rhodamine probe, fluorescence polarization; inhibition, % at 3.39 µM; 0.28% of 340,000 active;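 active = inhibition above the screen-wide average of all tested compounds plus 3 SD, cut at about 25% in these data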;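 note: 0% = enzyme with DMSO only and 100% = wells lacking PAFAH1B3 protein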
# PAFAH1B2 FP inh – blocks human PAF acetylhydrolase 1b catalytic subunit 2. P68402. recombinant PAFAH1B2, FP-rhodamine activity probe, fluorescence polarization. inhibition, % at 3.39 µM. 1.2% of 340,000 active;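 active = inhibition above the mean of all tested compounds plus 3 SD, cut at about 24% in these data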;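 note: 0% = enzyme with DMSO and 100% = wells lacking PAFAH1B2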
# PP5 inh – inhibitors of human protein phosphatase 5 (PP5) | 0.18% of 320,000 active | purified PP5c, OMFP substrate fluorescence | inhibition, % at 6.7 µM | P53041 | AID 1987;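 active = inhibition above the campaign's mean inhibition across all tested compounds plus 3 SD, cut at about 9.5% in these data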;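 note: 0% = DMSO only and 100% = 100 µM cantharidin control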
# pPAFAH FP inh – pPAFAH (human) enzyme inhibition | recombinant pPAFAH, FP-rhodamine probe fluorescence polarization | inhibition, % at 3.39 µM | 1.5% of 330,000 active | AID 463082;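 active = inhibition above the mean inhibition across the screen plus 3 SD, cut at about 25% in these data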;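 note: inhibitors block binding of the rhodamine activity-based probe so polarization drops; 0% = enzyme with DMSO and 100% = wells lacking pPAFAH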
# Target sequence (Q13093 whole entry, looked up): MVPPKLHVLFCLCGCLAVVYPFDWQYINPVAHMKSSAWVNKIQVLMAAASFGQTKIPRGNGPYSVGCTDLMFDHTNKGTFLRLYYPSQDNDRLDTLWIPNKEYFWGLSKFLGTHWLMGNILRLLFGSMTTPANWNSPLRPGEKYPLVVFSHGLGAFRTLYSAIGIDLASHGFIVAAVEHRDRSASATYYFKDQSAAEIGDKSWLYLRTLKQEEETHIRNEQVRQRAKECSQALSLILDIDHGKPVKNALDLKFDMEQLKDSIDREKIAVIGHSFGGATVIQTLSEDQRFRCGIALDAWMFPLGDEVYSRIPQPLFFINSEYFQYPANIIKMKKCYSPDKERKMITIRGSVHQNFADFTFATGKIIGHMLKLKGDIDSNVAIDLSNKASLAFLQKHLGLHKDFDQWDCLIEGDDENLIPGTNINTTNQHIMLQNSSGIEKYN
# PAFAH2 inh – PAFAH2 (human) inhibition | inhibition, % at 3.39 µM | AID 492956 | recombinant PAFAH2, FP-rhodamine activity probe, fluorescence polarization | Q99487 | 0.99% of 340,000 active;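 active = inhibition above the mean over all tested compounds plus 3 SD, cut at about 30% in these data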;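 note: inhibitors block probe labeling of enzyme so polarization drops; 0% = enzyme with DMSO and 100% = wells lacking PAFAH2 protein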
# PP1 counter – PP1-alpha (human) inhibition in PP5 counter-screen. P62136. purified PP1alpha, OMFP fluorescence. inhibition, % at 6.7 µM. 0.9% of 320,000 active;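 active = inhibition above the mean inhibition of all tested compounds plus 3 SD, computed separately for each screening campaign, cut at about 15% in these data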
# PP1 confirm – confirmation of human PP1 phosphatase inhibitors; shares compounds with PP1 counter; purified PP1alpha, OMFP substrate fluorescence; inhibition, % at 6.7 µM; 52% of 1,900 active;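 active = mean PP1 inhibition above a set limit taken from the earlier primary screen, cut at about 15% in these data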
# PP5 counter – counter-screen for PP1 inhibitors: human PP5 phosphatase inhibition; inhibition, % at 6.7 µM; purified PP5c, OMFP fluorescence; AID 2360; 4% of 1,900 active; shares compounds with PP1 counter;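 active = mean PP5 inhibition over triplicate wells above about 9.5% taken from the earlier PP1 screen, limit read from the data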
# Starred values were filed as active, the others as inactive; . = no result given. A selection: hits, their analogues and other compounds. The true share with any hit is near 3.4%.
SMILES,PAFAH1B3 inh,PAFAH1B2 FP inh,PP5 inh,pPAFAH FP inh,PAFAH2 inh,PP1 counter,PP1 confirm,PP5 counter
O=C1OC(=O)C2C3CCC(O3)C12 (stereo not drawn),.,.,66.7*,7.8,.,74.9*,46.2*,51.0*
CCCCC1=CC2=C(c3ccco3)C(=O)C(C)(OC(=O)c3ccc(OC)cc3)C(=O)C2=CN1C(CO)CO (stereo not drawn),6.4,-6.6,0.6,5.8,-0.6,11.6,.,.
O=C1N/C(=C/c2ccc(N3CCCC3)cc2)C(=O)N1c1ccccc1,2.7,-3.4,4.1,-0.7,-0.5,22.7*,11.4,-2.8
COc1cc([N+](=O)[O-])cc(/C=N/NC(=O)C(C)Nc2cccc(C)c2)c1O (stereo not drawn),14.4,12.0,6.3,18.1,11.5,21.9*,9.4,-5.9
COC(=O)c1ccccc1NC(=O)CSc1nnc(C(CO)NC(=O)c2ccccc2Cl)n1C (stereo not drawn),2.7,3.1,7.2,2.6,6.8,-1.7,.,.
Cc1cc(C)nc(N2CCCC(C(=O)NC3CCCC3)C2)n1 (stereo not drawn),-4.2,4.3,0.6,8.2,4.2,-2.2,.,.
CCOC(=O)c1sc(N2C(=O)C(O)=C(C(=O)c3ccc(C)o3)C2c2ccc(OC)c(OC)c2)nc1C (stereo not drawn),2.8,1.2,1.5,5.5,-1.5,37.3*,35.1*,4.9
CC(C)(C)c1ccc(C(=O)Nc2ncn[nH]2)cc1,8.2,8.4,-0.4,3.3,-1.4,25.9*,6.3,-5.8
CC1Cc2ccccc2N1Cc1cc(=O)n2ccsc2n1 (stereo not drawn),2.9,-1.6,-3.6,0.3,14.3,21.9*,19.3*,-1.5
CCCCCCCCCCCCN1[C@@H](CC(C)=O)c2cc(F)ccc2S1(=O)=O,-1.4,5.1,5.2,20.1,-14.1,1.4,.,.
Cc1ccc(NC(=O)C2C3CCC(O3)C2C(=O)O)cc1Cl (stereo not drawn),8.3,1.6,74.8*,0.5,-1.4,75.1*,11.7,25.2*
O=C(Nc1ccc([N+](=O)[O-])cc1)N1CCCCCC1,3.3,-0.6,1.6,0.7,-2.4,-1.3,.,.
C=C(C)C(=O)Nc1cccc(C2=NOC3(C2)C[C@@H](C(N)=O)N(C(=O)C2(C)CC2)C3)c1 (stereo partly drawn),-4.6,2.2,1.7,-2.3,3.8,23.4*,1.9,-3.4
OC1CCN(C(=S)NCCc2ccccc2)CC1,11.3,-2.5,-3.3,-6.7,4.2,-3.4,.,.
COc1ccc(CC(=O)O)cc1O,-2.6,-3.5,-0.2,4.8,6.2,-2.1,.,.
CCOc1ccc(-n2c(O)c(/C=N/NC(=O)C3COc4ccccc4O3)c3ccccc3c2=O)cc1 (stereo not drawn),14.2,2.5,1.3,12.7,2.5,23.5*,28.2*,-6.0
COC(=O)c1ccc(N)cc1O,5.1,-4.9,-0.8,-0.5,4.4,0.7,.,.
NC(=O)[C@H]1CC2(CC(c3cccc(NC(=O)CC(c4ccccc4)c4ccccc4)c3)=NO2)CN1C(=O)c1ccccc1C(=O)c1ccccc1 (stereo partly drawn),-23.7,-8.0,2.6,-8.1,-36.6,19.2*,11.7,0.2
O=C(O)C1Nc2ccc(OC(F)(F)F)cc2C2C=CCC12 (stereo not drawn),.,.,-0.5,61.2*,.,21.6*,4.5,-1.2
NC(=O)CC(NC(=O)c1ccccc1)c1ccc(NCCc2ccc(Cl)cc2)c([N+](=O)[O-])c1 (stereo not drawn),-0.6,7.7,1.1,6.5,2.4,8.4,.,.
O=C(COc1ccccc1)NCCSCc1ccc(Cl)cc1,2.2,2.7,-0.1,11.4,-1.7,2.0,.,.
C=CCn1c(=S)[nH]c2cc(-c3ccccc3)sc2c1=O,7.4,1.4,1.8,1.1,6.8,5.5,.,.
C/C=C\C=C/C(=O)Nc1cccc(C2=NOC3(C2)C[C@@H](C(N)=O)N(C(=O)/C=C/CC)C3)c1 (stereo partly drawn),-4.7,1.3,-1.4,0.0,-14.7,1.1,.,.
CCN(C[C@H]1N[C@@](Cc2ccccc2)(C(=O)OC)[C@H]2C(=O)N(C)C(=O)[C@@H]12)S(=O)(=O)c1ccc(OC(F)(F)F)cc1,1.2,3.2,.,-1.9,2.9,.,.,.
